GPR151 activ: activates the human receptor GPR151; Q8TDV0; PathHunter beta-arrestin GPR151 cells, luminescence; activation, % at 11.2 µM; hit rate 1% among 650,000; in the data active means activation above about 4.9%
MITF primary: inhibitors of human MITF. AlphaScreen MITF homodimerization, bead proximity signal. inhibition, % at 2.6 µM. hit rate 0.91% among 650,000. AID 1259374; in the data active means inhibition above about 50%
TEAD-YAP inh: TEAD-YAP interaction inhibition. inhibition, % at 9.12 µM. hit rate 1.4% among 640,000. HEK-TIYL cells, TEAD-Gal4/YAP UAS-luciferase luminescence; in the data active means inhibition above about 32%
FBW7 act: human FBW7 E3 ligase activation, primary screen; Q969H0; AlphaScreen FBW7–phospho-cyclin E peptide binding, activator screen; normalized activity (activation), % at 26.1 µM; hit rate 0.13% among 650,000; AID 1259310; in the data active means normalized activity above about 1.9%;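 further: purified mutant Fbw7 with reduced substrate affinity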
Target sequence (Q969H0 whole entry, looked up): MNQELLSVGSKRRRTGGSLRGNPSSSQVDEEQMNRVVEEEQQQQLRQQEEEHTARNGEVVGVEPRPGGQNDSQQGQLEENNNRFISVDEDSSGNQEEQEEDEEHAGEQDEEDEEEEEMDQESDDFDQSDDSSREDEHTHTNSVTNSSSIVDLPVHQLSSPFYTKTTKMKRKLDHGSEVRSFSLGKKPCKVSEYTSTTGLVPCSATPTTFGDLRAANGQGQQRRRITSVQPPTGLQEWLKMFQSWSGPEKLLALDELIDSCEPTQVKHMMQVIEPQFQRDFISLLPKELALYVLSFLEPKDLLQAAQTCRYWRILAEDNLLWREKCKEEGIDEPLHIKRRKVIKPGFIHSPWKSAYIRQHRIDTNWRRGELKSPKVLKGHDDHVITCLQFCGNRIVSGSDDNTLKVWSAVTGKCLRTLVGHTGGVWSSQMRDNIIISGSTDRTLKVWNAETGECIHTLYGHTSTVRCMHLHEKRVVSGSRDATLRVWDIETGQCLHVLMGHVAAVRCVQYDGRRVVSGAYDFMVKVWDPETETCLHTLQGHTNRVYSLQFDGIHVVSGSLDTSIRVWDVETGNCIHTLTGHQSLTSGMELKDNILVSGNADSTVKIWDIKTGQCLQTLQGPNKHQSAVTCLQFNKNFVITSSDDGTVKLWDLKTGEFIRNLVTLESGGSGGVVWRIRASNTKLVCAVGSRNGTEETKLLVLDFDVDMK
A number is an active result; n = inactive. Hits are enriched below; roughly 3.5% of the tested compounds scored in any of these assays.

SMILES	GPR151 activ	MITF primary	TEAD-YAP inh	FBW7 act
O=C(Cc1ccc(N2CCC(NCCCn3ccnc3)CC2)cc1)N1CCC(O)CC1	n	n	n	n
CCCCCN1/C(=C\C=C\c2n(CCCC)c3cc(Cl)c(Cl)cc3[n+]2CCCCC)N(CCCC)c2cc(Cl)c(Cl)cc21	n	n	44	n
O=C(CNCCCN1CCOCC1)Nc1ccccc1	n	n	n	n
COc1ccc(CN2CCN(C(=O)c3ccco3)CC2)c(OC)c1OC	n	n	n	n
CNC(=O)c1ccccc1Nc1cc(NC(=O)Cc2ccc3c(c2)OCO3)ncc1C(F)(F)F	n	n	75.1	n
COc1cc(C(=O)N/N=C(\C)c2cccs2)cc(OC)c1OC	n	n	54	n
NC(=O)c1c(NC(=O)CN(Cc2ccc(F)cc2)C(=O)C2CCC2)sc2c1CCCC2	n	n	n	n
NC(=O)CSc1nc2sc3c(c2c(=O)n1-c1cccc2ccccc12)CCCC3	n	n	38	n
Cc1ccc(C)c(CSc2nc3ccsc3c(=O)n2CCCCC(=O)O)c1	n	n	57.4	n
O=C(OCc1ccccc1)N1CCN2C(=O)[C@@H]3CCCN3C(=O)[C@H]2C1	n	n	n	n
Cc1ccc2nc(-c3ccc(F)cc3)cn2c1	n	n	93.4	n
CCOc1ccc(NC(=O)Nc2nnc(C)s2)cc1	n	n	n	n
CC(C)N(C)C(=O)C1CC(=O)c2sc(NC(=O)C3CCC3)nc2C1 (configuration not stated)	n	n	n	n
COc1cccc(/C=C2/SC(N3CCCC3)=NC2=O)c1OC	n	n	33	n
O=C(Cc1cccs1)N/N=C\C=C\c1ccccc1	n	n	n	n
CCOc1ccc(S(=O)(=O)Nc2cc(OC)ccc2OC)cc1	n	n	63	n
COc1ccc(/C=C2\SC(=Nc3ccccc3F)NC2=O)c(OC)c1	n	n	n	n
N=C1/C(=C\c2ccc(SCc3ccco3)o2)C(=O)N=C2SC(N3CCOCC3)=NN12	n	62	n	n
COc1cc(OC)cc(-c2cc3nc(C)c(CCC(=O)NCc4ccccc4)c(C)n3n2)c1	n	n	39	n
CCN1/C(=C/c2ccc3cc(C)ccc3[n+]2CC)Sc2cc(NC(C)=O)ccc21	n	n	n	n
CC(=O)N1CCOc2cc(S(=O)(=O)N3CCCCCC3)c(C)cc21	n	n	n	n
Cc1cnc(Nc2cccc(N(C)C)c2)nc1Nc1ccccc1	n	n	46	n
O=C(NCC1CCOCC1)c1cc(COc2ccc3ncccc3c2)on1	n	n	33	n
CC(C)(C)NC(=O)Cn1c(SCC(N)=O)nc2ccccc21	n	n	n	2.0
C=CC[n+]1c(Nc2ccc(NC(C)=O)cc2)sc(C)c1-c1ccccc1	n	n	32.6	n
SMILES	GPR151 activ	MITF primary	TEAD-YAP inh	FBW7 act
O=C(COc1ccc(Br)cc1)Nc1nccs1	n	n	35	n
Cc1nnc(NC(=O)CSC2=NCCS2)s1	n	n	n	n
CCC(=O)Nc1ccc(C2=NNC(=NC3CC3)SC2)cc1	n	n	51	n
O=C(O)c1cccc(NC(=O)c2cc3ccccc3o2)c1	n	n	39	n
Cc1sc2ncnc(SCc3cc([N+](=O)[O-])cc4c3OCOC4)c2c1C	n	n	n	n
CCN1C(=O)NC(c2ccc([N+](=O)[O-])cc2)C(C(=O)OCCOc2ccccc2)=C1C (configuration not stated)	n	n	n	n
COc1ccc2c(c1)OCC(Cc1ccc(OC)c(OC(C)=O)c1)C2=O (configuration not stated)	n	n	51.6	n
CC(C)NC(=O)CNCc1ccc2c(c1)OCO2	n	n	n	n
CN(C)C(=O)CSc1ncnc2sc3c(c12)CCC3	n	n	n	n
COc1cc(Cl)cc(/C=N/NC(=O)c2cccc(F)c2)c1O	n	n	70	n
Cc1ccnc(NC(c2ccccn2)c2ccc3cccnc3c2O)c1 (configuration not stated)	n	70	71	n
Cc1ccc2c(c1C)N[C@@H](c1ccc(C(=O)O)cc1)[C@H]1CC=C[C@@H]21	n	71	n	n
O=C(CCc1ccccc1)NC(c1ccc2c(c1)OCO2)c1c(O)ccc2ccccc12 (configuration not stated)	n	n	n	n
O=C(NCCc1ccco1)C(=O)NCC1CCCN1S(=O)(=O)c1ccccc1 (configuration not stated)	n	n	32.3	n
COc1ccc(NC(=O)c2cc3ccc(O)cc3oc2=Nc2ccc(C(=O)O)cc2)cc1	n	n	36.2	n
COc1ccc(-c2nc(C(N)=O)c3[nH]c(=O)n(-c4ccc(F)cc4)c3n2)cc1O	n	n	54.1	n
CCCCCCCNS(=O)(=O)c1ccc(NC(C)=O)cc1	n	n	n	n
Cc1ccc(-c2csc(NC(=O)c3ccc(S(=O)(=O)N4CCOCC4)cc3)n2)o1	n	n	n	n
CC(NC(=O)c1ccc(N(Cc2ccccc2)S(C)(=O)=O)cc1)c1ccccc1 (configuration not stated)	n	n	n	n
O/C(=C\c1ccc2ccccc2n1)c1ccc(O)cc1O	n	n	75	n
COc1ccc(S(=O)(=O)Nc2ccc(OC)cc2OC)cc1	n	n	61	n
N#Cc1ccc(NC(=O)c2cc([N+](=O)[O-])ccc2Sc2nnnn2-c2ccccc2)cc1	n	n	n	n
O=C(Nc1ccccc1)C1CCN(c2cnccn2)CC1	n	n	n	n
O=S(=O)(N/N=C1\CC(c2ccccc2)Oc2ccccc21)c1ccccc1 (configuration not stated)	n	n	n	2.7
O=C1NC(=S)S/C1=C\c1ccc(O)c(O)c1	n	55	n	n
SMILES	GPR151 activ	MITF primary	TEAD-YAP inh	FBW7 act
O=C(NC1CC1)c1ccnc(Cl)c1	n	n	n	n
COc1cc(C)c(/C=C2/C(=O)NC(=O)N(Cc3ccco3)C2=O)c(OC)c1	n	64	n	n
NC(=O)c1c(NC(=O)COC(=O)c2ccc([N+](=O)[O-])s2)sc2c1CCC2	n	n	n	n
CCOc1ccc(C)cc1S(=O)(=O)Nc1ccc(I)cc1	n	n	41.8	n
COc1ccc(C(Nc2cc(C)ccn2)c2ccc3ccc(C)nc3c2O)cc1OC (configuration not stated)	n	n	n	n
COc1ccc(Cl)cc1Nc1nc(-c2cc3cc(Br)ccc3oc2=O)cs1	n	n	n	n
Cc1ccc2c(c1)C(O)(C(=O)NC(N)=O)C(=O)N2 (configuration not stated)	n	n	n	n
CCCNc1nc(Nc2ccncn2)nc2nc[nH]c12	n	n	36	n
O=C(Nc1ccc(-c2nnc3n2CCCCC3)cc1)c1ccccc1[N+](=O)[O-]	n	n	n	n
CC(C)N(C(=O)c1ccccc1CN1C(=O)c2ccccc2S1(=O)=O)c1ccccc1	n	n	n	n
COc1cc(Nc2nc(Nc3ccccc3)c3ncn(-c4ccccc4)c3n2)cc(OC)c1OC	n	n	n	n

Assay outcomes: PubChem, The Scripps Research Institute Molecular Screening Center
